Screens (PubChem BioAssay)
The list is a sample of the results.
aSyn 5UTR act: Activators via SNCA 5'UTR binding, MLPCN. alpha-synuclein 5'UTR reporter, activators screen. activity score, % (tested at 7.5 µM), hits read low. 300,000 compounds, 7.1% hits; in the data active means activity score below about -60%
* hit, by the source's call.

SMILES	aSyn 5UTR act
Cc1cc[n+](C2=C([O-])c3ccccc3C(=O)/C2=N\S(=O)(=O)c2cccs2)cc1C	74
COC(=O)c1sc(NC(=O)Cc2cccs2)nc1C	-69*
Fc1ccccc1CSCc1nc2ccccc2[nH]1	-133*
O=C(c1cc(-c2cccs2)on1)N1CCCc2ccccc21	-79*
Cc1cc(C)c(C#N)c(SCc2nc3ccccc3[nH]2)n1	-173*
Cc1cc(Nc2ccc(C)c(Cl)c2)nc(N2CCOCC2)n1	-70*
COc1cc(Cl)ccc1OCc1cc(C(=O)N2C[C@H]3CC[C@H]2C3)no1	-130*
CCCCCC(=O)N/N=C(\C)c1ccc(NC(=O)c2ccco2)cc1	-107*
CC(=O)Nc1cc(NC(C)=O)c(N=Nc2ccccc2)cc1C	-89*
Cc1occc1C(=O)NNC(=S)Nc1ccccc1	-88*
COc1cc(CNc2ccc(C)c(C)c2)cc(OC)c1OC	-166*
O=C(O)c1cccc(NC2=C(Cl)C(=O)c3ccccc3C2=O)c1	-191*
CCOC(=O)N1CCN(C(=O)CCSc2ccccc2)CC1	-108*
COc1ccccc1OCC#CCSc1ncccn1	-81*
O=C(Nc1ccc2c(c1)OCO2)c1cnc2n(c1=O)CCS2	-125*
CCN(CC)c1ccc(O)c(C=Nc2ccc(C)c(C)c2)c1	-77*
COc1ccc(C2=NN(C(=O)CN3CCOCC3)C(c3nc4ccccc4[nH]3)C2)cc1 (configuration not stated)	-72*
CC(c1ccccc1)c1nnc(NC(=O)Nc2ccccc2F)s1 (configuration not stated)	-95*
COc1cccc(Nc2nc(-c3cccc(N4C(=O)c5ccccc5C4=O)c3)cs2)c1	-62*
Cc1ccc2c(c1)C(=NC1CCCCC1)c1cc3ccccc3nc1-2	-206*
COc1ccc2c(COC(=O)c3n[nH]c4ccccc34)cc(=O)oc2c1	-180*
O=C(O)c1ccc(-c2nc(-c3ccc(Cl)cc3Cl)cs2)cc1	-179*
COc1cccc(NC(=O)C(=O)NCCC2CCCCN2S(=O)(=O)c2ccccc2)c1 (configuration not stated)	-158*
CCCCOc1ccc(-c2nnc(-c3ccncc3)o2)cc1	-124*
Nc1nonc1-c1noc(COc2ccccc2Cl)n1	-162*
SMILES	aSyn 5UTR act
Cc1ccc2[nH]c(-c3cccc(N)c3)cc2c1	-209*
COc1cc(Cl)ccc1OCc1cc(C(=O)N2C[C@@H]3CCC[C@H]2C3)no1	-176*
C[n+]1c2n(c3ccccc31)N=C(c1ccccc1)CS2	-68*
O=S(=O)(c1ccccc1)n1ccc(-c2cnc(-c3ccccc3)s2)n1	-131*
COc1ccccc1Oc1ncnc2c1cnn2-c1ccccc1	-115*
N#C/C(=C(/O)c1ccc(F)cc1)c1nc2ccccc2s1	-136*
O=C(Nc1nnc(CCc2ccccc2)s1)c1cccc(F)c1	-103*
CC(C)Oc1ccc(Nc2ncnc3ccccc23)cc1	-136*
COc1ccc(-n2ncc3c(N(C)C4CCCCC4)ncnc32)cc1	94
O=C(Nc1ccc2c(c1)OCO2)N1CCC(CO)(CC2CCCCO2)CC1 (configuration not stated)	-91*
Cc1ccccc1OCc1occc1C(=O)Nc1cccc(-n2cnnn2)c1	-91*
CCN(CC)c1ccc2c(-c3ccc(S(=O)(=O)O)cc3S(=O)(=O)[O-])c3ccc(=[N+](CC)CC)cc-3oc2c1	80
Cn1c(-c2ccc3ccccc3n2)[n+](C)c2ccccc21	-65*
O=C(Nc1ccc(N2CCOCC2)c(F)c1)c1cccs1	-123*
COC(=O)C(C)N1C(=O)S/C(=C\c2ccc(-c3ccc(C(=O)O)cc3C)o2)C1=O (configuration not stated)	-137*
COc1ccc(-c2noc(-c3cccc(Cl)c3)n2)cc1OC	-184*
CSc1nc(N)c(C(=O)Nc2ccc([N+](=O)[O-])cc2)s1	-66*
C=CCn1c(=O)c2ccccc2n2c(SCc3nc4ccccc4s3)nnc12	-97*
COC(=O)c1ccc(NC(=O)CSc2ccccc2)cc1	-129*
O=C(Nc1ccccn1)c1cc2cc([N+](=O)[O-])ccc2s1	-158*
Cc1c(Cl)ccc2sc(NC(=O)C3CC3)nc12	-85*
O=C(NCc1cccs1)c1nc(-c2cccs2)no1	-100*
FC(F)(F)c1ccc(C2NCCc3sccc32)cc1 (configuration not stated)	-63*
COc1ccc2occ(C(=O)c3cccs3)c2c1	-242*
CC(C)N1C(=O)CN(C2CCCCCC2)C(=O)C1c1ccccc1F (configuration not stated)	-140*
SMILES	aSyn 5UTR act
Cc1cccc(C(=O)Oc2ccc(/C=N/NC(=O)c3ccccc3O)cc2)c1	-135*
COc1ccc(Cn2c(C3CC3)nc3ccc(NC(C)=O)cc3c2=O)cc1	-121*
CC(=O)Oc1ccccc1-c1nc(/C=C/c2ccccc2)no1	-162*
Cc1cc(/C=C2/C(=N)N3C(c4ccccc4)=CSC3=NC2=O)c(C)n1-c1ccccc1	-81*
CCC(=O)Nc1nnc(-c2cccs2)s1	-68*
O=C(NCC1CCCO1)c1sc2cc(Cl)ccc2c1Cl (configuration not stated)	-124*
Cc1cccc(/C=N/NC(=O)c2c(-c3ccccc3)noc2C)c1O	62
Cc1nc(-c2cccc(N)c2)cs1	-63*
COc1ccc(-c2csc(=NCCO)n2-c2ccccc2)cc1	-99*
Cc1nc2cc(-c3ccccc3)sc2c(=O)n1N	111
CCc1ccc(OCC(=O)N2CCc3ccccc32)cc1	-190*
CC(=O)c1cccc(NC(=O)c2ccc(Br)o2)c1	-71*
CCOC(=O)c1ccc(NC(=O)N2CCc3ccccc32)cc1	-189*
Cc1ccc(OCCNC(=O)c2ccc(C)cc2)cc1	-148*
OCCc1ccc(O)c(-n2nc3ccccc3n2)c1	-117*
Cc1nn(-c2ccccc2)c(C)c1/C=N/NC(=O)CSc1nnc(SCc2ccccc2Cl)s1	-71*
Cc1c(C(=O)N/N=C/c2ccc(N(C)C)cc2)[nH]c2ccc(Cl)cc12	73
Cc1ccccc1N/N=C1\CCCNC1=O	-100*
Cc1cc(C(=O)Nc2ccc(Cl)cc2)c(C)n1Cc1cccs1	-67*
CC(=O)N1N=C(c2ccc(C)cc2)OC1c1cccnc1 (configuration not stated)	-75*
COc1ccccc1OCCCOc1ccc([N+](=O)[O-])cc1Cl	-119*
c1ccc(SCc2nc3ccccc3s2)nc1	-113*
COc1ccc(C(=O)CNc2ccccc2CO)cc1	-70*
O=C(NCc1ccccc1)c1cc(-c2cccs2)on1	-95*
Cc1cc(/C=C2/C(=O)NN(c3ccccc3)C2=O)c(C)n1-c1cccc(O)c1	-74*
SMILES	aSyn 5UTR act
N/C(Cc1ccc([N+](=O)[O-])cc1)=N\OC(=O)c1ccccc1F	-185*
Cn1ccc(NC(=O)Nc2ccc(Cl)cc2Cl)n1	-112*
CCn1c(C)csc1=NC(=O)c1ccccc1	-112*
COc1cccc(NC(=O)c2ccc3nsnc3c2)c1	-151*
Cc1ccc(CN2CCN(CC(=O)N/N=C/c3ccccc3F)CC2)cc1	-63*
Cc1ccnc(NC(=O)CCC2CCCCC2)c1	-193*
COc1ccc(OCC(=O)Nc2nc3ccccc3[nH]2)cc1	-123*
CCCOc1ccc(OCCSc2nnc(N)s2)cc1	-89*
Cc1[nH]c2ccccc2c1C(=O)C(=O)Nc1ccc2c(c1)OCO2	-91*
